Reference: PubChem BioAssay AID493098 (Sanford-Burnham Center for Chemical Genomics, 2011)
About 1,700 (0.5%) of roughly 340,000 compounds were called active. The sample holds actives, similar compounds and a random draw of the others, so the mix is not that of the screen.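 How the source made its calls: active means compounds whose inhibition of the agonist-driven luminescence signal at 20 µM reaches about 50% (limit read from the data); inactive means the rest.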

These compounds were tested against C-C chemokine receptor type 6 (Homo sapiens) (UniProt P51684) (assay: CCR6 receptor antagonists, primary screen, cell-based, CHO-K1, luminescence, beta-arrestin, uHTS (AID 493098;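 further: cells stimulated with CCL20 at 14 nM final; plate controls were DMSO with CCL20 for no effect and DMSO without agonist for full effect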)). Conditions: CHO-K1 CCR6 PathHunter beta-arrestin, CCL20-stimulated, at 20 µM, stronger effect = higher value.
Sequence of C-C chemokine receptor type 6 (Homo sapiens) (P51684 whole entry, looked up): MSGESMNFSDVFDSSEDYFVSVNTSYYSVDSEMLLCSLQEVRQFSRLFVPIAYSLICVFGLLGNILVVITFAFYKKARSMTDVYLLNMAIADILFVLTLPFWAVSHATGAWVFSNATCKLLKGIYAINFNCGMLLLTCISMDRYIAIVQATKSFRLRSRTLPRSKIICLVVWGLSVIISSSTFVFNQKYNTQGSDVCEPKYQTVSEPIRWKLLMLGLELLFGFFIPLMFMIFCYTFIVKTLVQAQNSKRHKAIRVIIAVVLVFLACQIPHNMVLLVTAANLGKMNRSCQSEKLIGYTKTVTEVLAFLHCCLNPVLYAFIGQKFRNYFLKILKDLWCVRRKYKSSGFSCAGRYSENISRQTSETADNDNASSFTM

Q: `CC(=O)N(C1=C(Cl)C(=O)c2ccccc2C1=O)c1ccc(C(=O)O)cc1` was tested. Which inhibition did it give?
A: 11.9% (inactive)

Q: For `CC(=O)c1sc(N/N=C/c2ccc(C(C)C)cc2)nc1C`, which inhibition is on record?
A: -0.42% (inactive)

Q: Which inhibition does the source give for `COCCn1c(SCC(=O)Nc2nc(C)cs2)nnc1C(C)C` here?
A: -5.85% (inactive)

Q: Which inhibition does the source give for `CCOc1ccc2[nH]c3nc(SCC(=O)NC4CCCC4)nnc3c2c1` here?
A: 15.4% (inactive)

Q: `COc1ccc(C(=O)c2oc3ccc(Br)cc3c2NC(C)=O)cc1` was tested. Which inhibition did it give?
A: 3.07% (inactive)

Q: `NCC(=O)c1cccc2ccc[n+]([O-])c12` was tested. Which inhibition did it give?
A: -4.01% (inactive)

Q: With `CCOc1ccc(-n2c(O)c(/C=N/Nc3nc(C)cc(C)n3)c3ccccc3c2=O)cc1` as the compound, how does the inhibition read?
A: 52.4% (active)

Q: For `O=C(NNc1cc(Cl)ccc1Cl)c1cccnc1Cl`, which inhibition is on record?
A: 13.2% (inactive)

Q: Which inhibition does the source give for `Cc1oc2c(c1C(=O)N1CCOCC1)C(=O)c1ccccc1C2=O` here?
A: -12.2% (inactive)

Q: How did the inhibition turn out when `COc1cc(NS(=O)(=O)c2ccc3ccccc3c2)c2ncccc2c1` was run?
A: 13.2% (inactive)

Q: With `Cc1ccc(S(=O)(=O)N2CCN(C)CC2)cc1` as the compound, how does the inhibition read?
A: 13.6% (inactive)

Q: Which inhibition does the source give for `COC(=O)/C=C\C(=O)Nc1cccc([N+](=O)[O-])c1` here?
A: 106% (active)

Q: `CCN(CC)CCCSc1nc2ccccc2s1` was tested. Which inhibition did it give?
A: -12.8% (inactive)

Q: How did the inhibition turn out when `CCc1ccc(CNC(=O)C2CCCN(c3nc4ccccc4o3)C2)cc1` (stereo unspecified) was run?
A: -4.97% (inactive)

Q: For `O=C(CN1CCN(C(=S)NC2CCCC2)CC1)Nc1ccc(Oc2ccccc2)cc1`, which inhibition is on record?
A: 10.7% (inactive)

Q: With `CC(Sc1nc2c([nH]c3ccccc32)c(=O)n1C)c1ccccc1` (stereo unspecified) as the compound, how does the inhibition read?
A: 5.65% (inactive)

Q: For `Cc1cccc(CSc2ccc(-c3cccs3)nn2)c1`, which inhibition is on record?
A: 7.33% (inactive)

Q: How did the inhibition turn out when `COc1ccc(NC(=O)c2oc3ccc(S(=O)(=O)N4CCOCC4)cc3c2C)cc1` was run?
A: 8.2% (inactive)

Q: How did the inhibition turn out when `Cc1ccc(CS(=O)(=O)c2ncc(Cl)c(C(=O)Nc3nnc(C)s3)n2)cc1` was run?
A: -7.39% (inactive)

Q: With `Cc1ccc(NC(=S)Nc2ccc(F)cc2)cc1` as the compound, how does the inhibition read?
A: -4.89% (inactive)

Q: How did the inhibition turn out when `COc1ccc2c(c1)[C@H]1[C@H](CO2)[C@H](c2ccccc2)[C@]2(C)C(=O)Nc3cc(F)c(F)cc3C(=O)N12` was run?
A: -0.31% (inactive)

Q: Which inhibition does the source give for `COC(=O)c1ccc(NCC(=O)c2ccccc2)cc1` here?
A: 72.6% (active)

Q: How did the inhibition turn out when `COC(=O)C1=C(C)N(C)C(C)=C(C(=O)OC)C1c1cccc(Br)c1` was run?
A: 36.4% (inactive)

Q: Which inhibition does the source give for `Nc1ccccc1SC(C[N+](=O)[O-])c1ccccc1` (stereo unspecified) here?
A: 62.7% (active)

Q: `C/C=C/C=C/C(=O)O` was tested. Which inhibition did it give?
A: -5.26% (inactive)

Q: Which inhibition does the source give for `S=C(NCCc1ccccc1)NCC1CCCO1` (stereo unspecified) here?
A: 8.39% (inactive)
